For assay [1], the system named is MILI (PIWIL2) piRISC loaded with L1MC piRNA (26 nt). Briefly: pre-steady-state target cleavage rate (min^-1); guide: L1MC piRNA 5'p-UAACUAAAUACUAUGCAAGCUGUAGG; higher = faster piRNA-guided slicing of the target. An outline of the steps:
(§1)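 In this Cleave-'n-Seq assay, uncleaved targets were sequenced and normalised to depth and to weakly complementary targets. They came from a transcribed, DNA-blocked target RNA library […] mixed with 1 nM active affinity-purified piRISC carrying one synthetic guide, with or without 500 nM GTSF1 partner protein, in HEPES–potassium acetate buffer at 33 °C for 0–8 or 0–960 min. After three trials were pooled and k3 was capped at 0.0001 min^-1, the pre-steady-state cleavage rate was obtained from a burst-and-steady-state fit.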

Assay [2] has as its system EfPiwi piRISC loaded with L1MC piRNA (26 nt). Nature of the assay: pre-steady-state target cleavage rate (min^-1); auxiliary factor: 500 nM Ephydatia muelleri Gtsf1; guide: L1MC piRNA 5'p-UAACUAAAUACUAUGCAAGCUGUAGG; MIWI and MILI are mouse PIWI proteins and EfPiwi is from a freshwater sponge; tags in brackets are library labels; higher = faster piRNA-guided slicing of the target. An outline of the steps: as §1
[3] abbreviates: auxiliary factor: 500 nM mouse GTSF1.
Where [4] appears, read: auxiliary factor: none (no GTSF1).

± gives the standard deviation.

Take UCCUGGAUGUCGAUGCAUAGUACUUAGUUA: the “pre-steady-state target cleavage rate” value in assay [1] (setting [3]) is 0.025 ± 0.0066; in assay [1] (setting [4]), 0.0058 ± 0.0019; in assay [2] it was 0.00454 ± 0.0029.
The like results for UCCUCGUACAGCUUGCAUUGUAUUUAGUUA were, in that order, 0.223 ± 0.011, 0.00719 ± 0.0021 and 0.0163 ± 0.004.
As to UCCUGGUCACAGCUUGCAUAGUAUUUAGUUA, the results for the “pre-steady-state target cleavage rate” value in assay [1] (setting [3]), in assay [1] (setting [4]) and in assay [2] were 0.239 ± 0.018, 0.0126 ± 0.0051 and 0.00857 ± 0.0072, respectively.
The like results for UCCUGGAACACCUUGCAUAGUAAUUAGUUA were, in that order, 0.191 ± 0.031, 0.00362 ± 0.0024 and 0.00283 ± 0.0022.
The like results for UCCUCCUACAGCUUGCAUUGUAUUUUGUUA were, in that order, 0.0994 ± 0.015, 0.00327 ± 0.0022 and 0.00442 ± 0.0027.
For UCCUGGAUGUGCUUGCAUAGUAUUAAGUUA the same measures were 0.162 ± 0.025, 0.00745 ± 0.0021 and 0.00372 ± 0.0032.
As to UCCUGGUACAGCUUGCAUAGUACUUUAGUUA, the entries for the “pre-steady-state target cleavage rate” value in assay [1] (setting [3]), in assay [1] (setting [4]) and in assay [2] were 0.147 ± 0.024, 0.00705 ± 0.0032 and 0.00549 ± 0.0027, respectively.
The like results for UCCUGGAUGUCCUUGCAUAGUAUUUUAGUUA were, in that order, 0.107 ± 0.017, 0.0134 ± 0.0036 and 0.00287 ± 0.0028.
In the case of UCCUGGAUCAGCUUGCAUAGUAUUUAAGUUA, the entries for the “pre-steady-state target cleavage rate” value in assay [1] (setting [3]), in assay [1] (setting [4]) and in assay [2] were 0.251 ± 0.025, 0.0108 ± 0.0029 and 0.00608 ± 0.0023, respectively.
The like results for UCCUGGAUGUCCUUGCUUAGUAUUUAGUUA were, in that order, 0.0537 ± 0.0095, 0.00574 ± 0.0022 and 0.00568 ± 0.0037.
For UCCUGCAACAGCUUGCAUAGUAAUUAGUUA the same measures were 0.34 ± 0.025, 0.00709 ± 0.0027 and 0.00951 ± 0.0021.
For the sequence UCCUGGUACACCUUGCUUAGUAUUUAGUUA, the “pre-steady-state target cleavage rate” value in assay [1] (setting [3]) is 0.134 ± 0.024; in assay [1] (setting [4]), 0.0117 ± 0.0037; in assay [2], 0.00384 ± 0.0027.
The like results for UCCUGGUUGAGCUUGCAUAGUAUUUAGUAA were, in that order, 0.196 ± 0.022, 0.00595 ± 0.0027 and 0.00604 ± 0.0023.
For UCCUGGAUCAGCUUGCAUUGUAUUAAGUUA the same measures were 0.142 ± 0.016, 0.00356 ± 0.0025 and 0.00314 ± 0.0017.
For UCCUGCUACAGCUUGCAAAGUAAUUAGUUA the same measures were 0.124 ± 0.018, 0.00266 ± 0.0025 and 0.00362 ± 0.0019.
On to UCCUGGAAAGCUUGCAUAGUAUUUAGUUA, for which the “pre-steady-state target cleavage rate” value stood at 0.276 ± 0.016 in assay [1] (setting [3]), 0.00624 ± 0.0022 in assay [1] (setting [4]) and 0.035 ± 0.0098 in assay [2].
Regarding UCCUCCUACAGCUUGACAUAGUAUUUAGUUA, the “pre-steady-state target cleavage rate” value in assay [1] (setting [3]) was found to be 0.267 ± 0.018; in assay [1] (setting [4]), 0.00554 ± 0.0024; in assay [2], 0.016 ± 0.0056.
For UCCUCCUACAGCGUUGCAUAGUAUUUAGUUA the same measures were 0.296 ± 0.021, 0.0063 ± 0.0021 and 0.0299 ± 0.009.
The like results for UCCUGGAUGAGCUUGCAUAGUAUUUAGUUUA were, in that order, 0.184 ± 0.02, 0.0105 ± 0.0031 and 0.0215 ± 0.0067.
The like results for UCCUGCUACAGCUUGCAUAAUAUUUAGUUA were, in that order, 0.363 ± 0.034, 0.00537 ± 0.0019 and 0.00444 ± 0.0021.
As to UCCUGGAAGAGCUUGGAUAGUAUUUAGUUA, the “pre-steady-state target cleavage rate” value worked out at 0.178 ± 0.0086 in assay [1] (setting [3]), 0.00531 ± 0.0023 in assay [1] (setting [4]) and 0.00392 ± 0.0027 in assay [2].
For UCCUGCUACACCUUGCAAAGUAUUUAGUUA, the “pre-steady-state target cleavage rate” value in assay [1] (setting [3]) came out at 0.106 ± 0.0086; in assay [1] (setting [4]), 0.00675 ± 0.0025; in assay [2], 0.00571 ± 0.0021.
Consider UCCUGCUACAGGUUGCAUAGUAUUUAGUAA, for which the results for the “pre-steady-state target cleavage rate” value in assay [1] (setting [3]), in assay [1] (setting [4]) and in assay [2] were 0.223 ± 0.024, 0.0054 ± 0.0028 and 0.00478 ± 0.0019, respectively.

The values are drawn from the supplement of paper PMC10338343.
